# Source: PubChem BioAssay
# A number with no mark means an inactive call. For some assays here: Measured potencies and affinities stand elsewhere. Activity calls are given as the source filed them. Unless noted, no rule for the calls is given here.
# What was measured:
# [1] = antimalarial activity against Dd2 strain (AID 2302;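 active = growth inhibition above 50% at the single 2 µM test dose, taken to imply half-maximal potency below 2 µM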;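 also: 0% = DMSO untreated growth and 100% = chloroquine plus artemisinin killed control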); conditions: P. falciparum Dd2 in RBCs, LDH growth readout, 72 h; at 2 µM; hits give high values
# [2] = human hepatoma cell viability loss – ATP luminescence, cytotoxicity control for P. falciparum antimalarial project, primary screen (AID 2303;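 active = inhibition above 50%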;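 also: 0% = DMSO wells and 100% = digitonin-killed cells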); conditions: HepG2 viability, 24-48 h, at 10 µM, hits give high values
# [3] = target: L-lactate dehydrogenase (Plasmodium falciparum (isolate CDC / Honduras)) (UniProt Q27743); assay: PfLDH activity inhibition – cell lysate, 3D7 strain, counter-screen for P. falciparum growth inhibition project (AID 2304);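 also: 0% = vehicle and 100% = reference inhibitor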; conditions: P. falciparum 3D7 crude extract, LDH APAD/NBT absorbance; at 2 µM; hits give high values
# Sequence of L-lactate dehydrogenase (Plasmodium falciparum (isolate CDC / Honduras)) (Q27743 whole entry, looked up): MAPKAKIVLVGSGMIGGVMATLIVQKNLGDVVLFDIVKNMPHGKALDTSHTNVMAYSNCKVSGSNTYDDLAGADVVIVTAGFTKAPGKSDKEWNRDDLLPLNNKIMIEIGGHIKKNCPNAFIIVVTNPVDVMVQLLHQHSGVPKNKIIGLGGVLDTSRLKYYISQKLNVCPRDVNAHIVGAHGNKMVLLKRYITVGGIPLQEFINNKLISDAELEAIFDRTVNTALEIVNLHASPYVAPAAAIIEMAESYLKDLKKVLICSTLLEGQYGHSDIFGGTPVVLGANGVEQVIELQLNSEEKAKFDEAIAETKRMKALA
# [4] = inhibition of 3D7 malaria parasite growth – strain 3D7 (AID 2306);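 also: 0% = DMSO wells and 100% = chloroquine plus artemisinin control wells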; conditions: P. falciparum 3D7 erythrocytic growth, LDH absorbance, 72 h; at 2 µM; hits give high values
# [5] = target: Calcium-dependent protein kinase 1 (Plasmodium falciparum (isolate 3D7)) (UniProt P62344); assay: PfCDPK1 kinase inhibitors, biochemical, TCAMS library (AID 1159585; cut-off not given, nearly all actives have IC50 up to about 0.98 µM;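 also: inhibitors leave more ATP so luminescence rises with inhibition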); conditions: recombinant PfCDPK1, Kinase-Glo ATP depletion luminescence
# Sequence of Calcium-dependent protein kinase 1 (Plasmodium falciparum (isolate 3D7)) (P62344 whole entry, looked up): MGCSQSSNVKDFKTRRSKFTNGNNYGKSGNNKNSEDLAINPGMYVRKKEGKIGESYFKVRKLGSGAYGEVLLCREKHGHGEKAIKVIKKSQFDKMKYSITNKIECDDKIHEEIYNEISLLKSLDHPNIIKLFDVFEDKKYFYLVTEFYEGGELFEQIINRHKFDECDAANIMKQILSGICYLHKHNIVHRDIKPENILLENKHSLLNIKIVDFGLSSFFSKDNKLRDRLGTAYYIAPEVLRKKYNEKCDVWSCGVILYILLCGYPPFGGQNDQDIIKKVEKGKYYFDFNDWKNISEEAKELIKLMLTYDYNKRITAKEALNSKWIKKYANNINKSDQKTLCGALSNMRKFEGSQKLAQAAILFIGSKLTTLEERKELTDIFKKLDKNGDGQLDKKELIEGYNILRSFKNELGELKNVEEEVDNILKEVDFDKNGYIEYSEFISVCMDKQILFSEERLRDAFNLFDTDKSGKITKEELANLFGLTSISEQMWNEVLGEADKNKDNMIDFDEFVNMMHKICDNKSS
# [6] = target: Plasmodium falciparum protein kinase 6 (PK6, PF3D7_1337100) (UniProt Q8IDW1); assay: PfPK6 kinase inhibitors, biochemical, TCAMS library (AID 1159586); conditions: recombinant PfPK6, Kinase-Glo ATP depletion luminescence
# Sequence of Plasmodium falciparum protein kinase 6 (PK6, PF3D7_1337100) (Q8IDW1 1-305): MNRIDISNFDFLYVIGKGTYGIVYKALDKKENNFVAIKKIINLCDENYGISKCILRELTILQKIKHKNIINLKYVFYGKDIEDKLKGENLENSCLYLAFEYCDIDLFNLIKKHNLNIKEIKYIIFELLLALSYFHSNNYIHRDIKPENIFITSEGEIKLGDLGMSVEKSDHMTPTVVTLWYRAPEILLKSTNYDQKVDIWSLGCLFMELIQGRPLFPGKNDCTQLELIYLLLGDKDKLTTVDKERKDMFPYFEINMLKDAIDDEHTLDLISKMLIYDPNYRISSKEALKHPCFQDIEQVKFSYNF
# [7] = target: Protein kinase 7 (PK7), Plasmodium falciparum 3D7 (PF3D7_0213400) (UniProt Q7YTF7); assay: inhibition of Plasmodium PK7 catalytic activity – biochemical, TCAMS antimalarial set, Kinase-Glo luminescence (AID 1159587); conditions: recombinant PfPK7, Kinase-Glo ATP depletion luminescence
# Sequence of Protein kinase 7 (PK7), Plasmodium falciparum 3D7 (PF3D7_0213400) (Q7YTF7 1-343): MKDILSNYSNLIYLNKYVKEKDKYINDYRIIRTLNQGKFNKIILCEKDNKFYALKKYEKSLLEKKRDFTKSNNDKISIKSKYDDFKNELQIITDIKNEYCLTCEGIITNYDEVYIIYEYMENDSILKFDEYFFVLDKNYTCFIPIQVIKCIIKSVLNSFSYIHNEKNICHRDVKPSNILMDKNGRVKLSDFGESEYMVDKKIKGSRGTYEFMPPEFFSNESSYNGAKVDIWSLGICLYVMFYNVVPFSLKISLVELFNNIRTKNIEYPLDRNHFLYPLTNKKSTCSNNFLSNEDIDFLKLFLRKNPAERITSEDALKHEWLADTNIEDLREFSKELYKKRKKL
# [8] = target: Calcium-dependent protein kinase 4 (Plasmodium falciparum (isolate 3D7)) (UniProt Q8IBS5); assay: PfCDPK4 kinase inhibitors, biochemical, TCAMS library (AID 1159588; cut-off not given, nearly all actives have IC50 up to about 0.91 µM); conditions: recombinant PfCDPK4, Kinase-Glo ATP depletion luminescence
# Sequence of Calcium-dependent protein kinase 4 (Plasmodium falciparum (isolate 3D7)) (Q8IBS5 whole entry, looked up): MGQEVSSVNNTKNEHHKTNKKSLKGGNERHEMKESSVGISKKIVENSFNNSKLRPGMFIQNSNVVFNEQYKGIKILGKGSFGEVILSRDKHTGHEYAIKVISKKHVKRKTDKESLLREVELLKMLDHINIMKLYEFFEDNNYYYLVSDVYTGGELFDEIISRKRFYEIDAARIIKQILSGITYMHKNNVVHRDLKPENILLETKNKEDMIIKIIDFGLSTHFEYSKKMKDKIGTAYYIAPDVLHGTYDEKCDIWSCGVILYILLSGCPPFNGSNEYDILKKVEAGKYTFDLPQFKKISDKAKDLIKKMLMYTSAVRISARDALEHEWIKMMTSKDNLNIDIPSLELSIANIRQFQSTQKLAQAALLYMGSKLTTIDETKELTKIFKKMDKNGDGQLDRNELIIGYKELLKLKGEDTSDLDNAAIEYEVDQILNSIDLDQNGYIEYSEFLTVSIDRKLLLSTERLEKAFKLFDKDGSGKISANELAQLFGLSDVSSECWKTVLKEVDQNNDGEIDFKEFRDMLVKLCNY
Structure (SMILES),growth inhibition [1],inhibition [2],inhibition [3] [%],growth inhibition [4],outcome [5],outcome [6],outcome [7],outcome [8]
COc1ccccc1C1CCN(CCCCNC(=O)c2ccc(/C=C/c3cc(Cl)cc(Cl)c3)cc2)CC1,30%,36%,9,96% (active),inactive,inactive,inactive,inactive
CN1CCN(CCCN(Cc2cccc(-c3ccc(CNCCc4ccccc4)cc3)c2)C(=O)c2cccs2)CC1,97% (active),86% (active),2,101% (active),inactive,inactive,inactive,inactive
Nc1ncc(-c2cc3ccccc3o2)c(N)n1,2%,-3%,0,81% (active),inactive,inactive,inactive,inactive
Cn1nccc1C(=O)NCCNCc1cccc(-c2cccc(-c3nc4ccc(C(F)(F)F)cc4[nH]3)c2)c1,99% (active),39%,-7,102% (active),inactive,inactive,inactive,inactive
Cc1ccc2c(=O)c3cc(C)ccc3[nH]c2c1,94% (active),10%,5,96% (active),inactive,inactive,inactive,inactive
COc1ccc(-n2ncc(C(=O)N3CCC4(C3)C(=O)N(c3ccccc3)c3ccccc34)c2C)cc1 (stereo not given),91% (active),45%,0,88% (active),inactive,inactive,inactive,inactive
O=C(NC1CCCCC1)c1csc(C2CCCN(C(=O)c3ccc(O)c(-c4cccc(C(F)(F)F)c4)c3)C2)n1 (stereo not given),85% (active),8%,5,96% (active),inactive,inactive,inactive,inactive
CC(C)C[C@H](NC(=O)c1ccc(OCCN2CCOCC2)cc1)C(=O)N[C@H](/C=N/N1CCN(C)C1=O)CCc1ccccc1,65% (active),3%,3,90% (active),inactive,inactive,inactive,inactive
Cc1ccccc1OCCCON1C(N)=NC(N)=NC1(C)C,97% (active),66% (active),4,95% (active),inactive,inactive,inactive,inactive
O=C(C=Cc1ccc(Cl)c(Cl)c1)NCCCCCN1CCC(CCNS(=O)(=O)c2ccc(F)cc2)CC1,-5%,36%,2,88% (active),inactive,inactive,inactive,inactive
FC(F)(F)COc1c(CNCCCCCCNCc2ccc3ccccc3c2OCC(F)(F)F)ccc2ccccc12,79% (active),100% (active),6,101% (active),inactive,inactive,inactive,inactive
O=C(NC1CCN(Cc2ccccc2)CC1)c1ccc(-c2nc3cc4ccccc4cc3[nH]2)s1,25%,13%,-1,99% (active),inactive,inactive,inactive,inactive
Clc1ccc(OCc2ccccc2)c(-c2nc(-c3nc4ccc(Cl)cc4[nH]3)cs2)c1,60% (active),-9%,-3,99% (active),inactive,inactive,inactive,inactive
Cc1ccc2sc(N(CCCn3ccnc3)C(=O)c3ccco3)nc2c1C,98% (active),9%,-2,93% (active),inactive,inactive,inactive,inactive
N=c1n(Cc2ccc(Cl)cc2)c2ccccc2n1CC(O)c1ccc(Cl)c(Cl)c1 (stereo not given),99% (active),58% (active),4,98% (active),inactive,inactive,inactive,inactive
CSc1ccccc1NC(=S)NC1CCN(CCCCCNC(=O)/C=C/c2ccc(Cl)c(Cl)c2)CC1,27%,19%,4,98% (active),inactive,inactive,inactive,inactive
Cc1nn(-c2ccnc3cc(Cl)ccc23)c(C)c1C(=O)NCc1cc(Cl)cc(Cl)c1,53% (active),-10%,-1,97% (active),inactive,inactive,inactive,inactive
CCOC(=O)c1sc(C(C)Nc2ccccc2)nc1-c1ccccc1 (stereo not given),91% (active),-8%,5,95% (active),inactive,inactive,inactive,inactive
COc1ccccc1C(=O)Nc1ccc(Nc2nc(C)cc(N3CCOCC3)n2)cc1,22%,28%,-3,98% (active),inactive,inactive,inactive,inactive
Cc1cc(F)ccc1Oc1nc(Nc2ccc(N3CCOCC3)c(F)c2)nc2c1S(=O)(=O)CCC2,98% (active),10%,0,96% (active),inactive,inactive,inactive,inactive

Structure (SMILES),growth inhibition [1],inhibition [2],inhibition [3] [%],growth inhibition [4],outcome [5],outcome [6],outcome [7],outcome [8]
N#Cc1ccc2c(c1)CCN(CCC1CCC(NC(=O)/C=C/c3ccc(F)c4ccccc34)CC1)CC2 (stereo not given),19%,29%,-2,95% (active),inactive,inactive,inactive,inactive
O=C(NC1CCN(Cc2ccccc2)CC1)c1ccc(-c2nc3cc(Cl)c(F)cc3[nH]2)cc1,100% (active),13%,3,100% (active),inactive,inactive,inactive,inactive
Cc1cccc2[nH]c(-c3ccc(-c4ccc(CN5CCN(CCO)CC5)cc4)s3)nc12,47%,34%,0,92% (active),inactive,inactive,inactive,inactive
CN1CCN(CC(=O)Nc2ccc(-c3ccc(-c4nc5ccc(C(F)(F)F)cc5[nH]4)s3)cc2)CC1,73% (active),84% (active),5,102% (active),inactive,inactive,inactive,inactive
Cc1c2ccc(N(C)c3ccnc(Nc4ccc5c(c4)nc(NC(C)C)n5C)n3)cc2nn1C,100% (active),2%,-4,100% (active),inactive,inactive,inactive,inactive
CC(=O)Nc1ccc(CN(Cc2ccc(C)cc2)Cc2cccc(Oc3ccccc3)c2)cc1,87% (active),34%,1,84% (active),inactive,inactive,inactive,inactive
COc1cc(C(C)C)ccc1C1CCN(CCCCNC(=O)c2ccc(NC(=O)c3ccc(Cl)cc3)cc2)CC1,99% (active),100% (active),3,98% (active),inactive,inactive,inactive,inactive
CCOc1c(CNCCCCCCNCc2ccc3ccccc3c2OCC)ccc2ccccc12,78% (active),100% (active),6,99% (active),inactive,inactive,inactive,inactive
Cc1cccc2[nH]c(-c3cccc(-c4ccc(NC(=O)Nc5ccc(F)c(F)c5F)cc4)c3)nc12,100% (active),61% (active),-4,101% (active),inactive,inactive,inactive,inactive
CN(C)CCCN1CCN(C(=O)c2cc3cc(-c4ccccc4)ccc3n2S(=O)(=O)c2ccccc2)CC1,94% (active),32%,4,101% (active),inactive,inactive,inactive,inactive
COc1cc2nccc(Nc3ccc4c(cnn4Cc4cccc(F)c4)c3)c2cc1OC,99% (active),29%,-6,101% (active),inactive,inactive,inactive,inactive
CC(=O)Nc1ccc(C(=O)Nc2cccc(-c3ccc(-c4nc5c(C)cccc5[nH]4)cc3)c2)cn1,94% (active),25%,4,100% (active),inactive,inactive,inactive,inactive
Cc1cc(O)c(CN2CCN(Cc3cccs3)CC2)cc1C(C)C,97% (active),7%,-2,98% (active),inactive,inactive,inactive,inactive
Cc1ccccc1C1CCN(C2CCC(NC(=O)c3ccc(-c4cccc(C(F)(F)F)c4)o3)CC2)CC1 (stereo not given),101% (active),56% (active),-2,99% (active),inactive,inactive,inactive,inactive
Cc1[nH]c(C)c(-c2ccc(-c3ccccc3F)nc2)c(=O)c1Br,97% (active),2%,-3,97% (active),inactive,inactive,inactive,inactive
CN(C)c1ccc(-c2ccc(C(=O)NC3CCN(Cc4ccc5c(c4)OCCO5)CC3)s2)cc1,73% (active),36%,-2,100% (active),inactive,inactive,inactive,inactive
COc1ccc(CC(=O)Nc2ccc(-c3cccc(-c4nc5c(C)cccc5[nH]4)c3)cc2)cc1O,30%,6%,4,96% (active),inactive,inactive,inactive,inactive
Cc1ccc(C)c(CC(=O)N2CCC(n3c(C)nc4ccc(F)cc43)CC2)c1,99% (active),-2%,1,100% (active),inactive,inactive,inactive,inactive
CCCCN(CCCC)CCNC(=O)c1cccc(NC(=O)N2CCc3cc(SC)c(C(F)(F)F)cc32)c1,32%,15%,-1,96% (active),inactive,inactive,inactive,inactive
C[C@H](Cc1ccc(C[C@@H](C)NC[C@H](O)c2cccc(Cl)c2)cc1)NC[C@H](O)COc1ccccc1,60% (active),99% (active),-2,96% (active),inactive,inactive,inactive,inactive
